Values joined by “and” are separate entries in the source; they are usually repeats but may differ in a detail not shown here. Equal values may be shown once. The campaign covered roughly 340,000 compounds. About 5,100 (1.5%) were called active. This is one part of a sample in which actives are shown more often than they occur. Unmarked numbers belong to inactive results.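 Rule for the calls: active = mean Tm shift, scaled 0 neutral to 100 positive control, at about 1.3% or above, every replicate too (limit read from the data); inconclusive = no clear call, values can overlap the other calls; inactive = the rest.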
target: Fibroblast growth factor 22 (Homo sapiens) (UniProt Q9HCT0); experiment: binders of human FGF22 protein, primary screen, FGF22 synaptogenesis inhibitor project, biophysical, thermal shift, single point (AID 651658); conditions: recombinant FGF22 thermal shift, SYPRO orange fluorescence; at 9.99 µM; stronger effect = higher value; percent of sucrose octasulfate shift, DMSO zero
Sequence (Q9HCT0 whole entry, looked up): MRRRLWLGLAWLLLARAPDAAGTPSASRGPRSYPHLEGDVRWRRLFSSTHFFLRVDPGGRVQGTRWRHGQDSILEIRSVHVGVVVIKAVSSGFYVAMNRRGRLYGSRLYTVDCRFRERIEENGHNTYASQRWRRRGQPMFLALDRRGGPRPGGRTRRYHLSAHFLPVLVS

Row | Compound | activity (Tm shift, normalised)
1 | COc1cccc(-c2ccc3c(c2)O[C@H](CN(C)Cc2ccncc2)[C@H](C)CN([C@H](C)CO)S3(=O)=O)c1 | -0.104%
2 | C[C@@H]1CN([C@H](C)CO)C(=O)Cc2cc(NC(=O)NC3CCCCC3)ccc2O[C@H]1CN(C)S(C)(=O)=O | -0.091% and -0.115%
3 | CCCCN1CC(N2CCN(Cc3cccc(C)c3)CC2)CS1(=O)=O (centres undefined) | 1.92% (active)
4 | COC(=O)[C@]1(C)N[C@H](CN(C)C(=O)c2ccc(C(C)(C)C)cc2)[C@@H]2C(=O)N(C)C(=O)[C@@H]21 | 0.232%
5 | O=C(COC(=O)c1cc(-c2cccs2)nn1-c1ccccc1)Nc1cc([N+](=O)[O-])ccc1Cl | 43.8% (active)
6 | CCn1ccnc1CN(C)C(=O)c1ccc2nc(Cc3ccc(OC)cc3)oc2c1 | 1.62% (active)
7 | O=C(NCC[C@@H]1CC[C@H](NC(=O)C2CC2)[C@H](CO)O1)c1cnccn1 | 0.118%
8 | O=[N+]([O-])c1ccc(C=NN=Cc2ccc([N+](=O)[O-])cc2)cc1 | 0%
9 | COCc1[nH]nc2c1C(c1ccccc1)N(c1ccccc1)C2=O (centres undefined) | -0.061%
10 | COc1cccc(/C=C2/SC(=S)N(CC(=O)NC3C=CS(=O)(=O)C3)C2=O)c1 (centres undefined) | -0.111%
11 | COC(=O)C1=C(C(=O)OC)C(c2cc([N+](=O)[O-])ccc2O)c2sc(=O)[nH]c2S1 (centres undefined) | 43.5% (active)
12 | O=C(CN(CC1CCCO1)C(=O)CNS(=O)(=O)c1ccc(Cl)cc1)NCc1ccccc1 (centres undefined) | -0.087%
13 | C[C@@H]1CCCCO[C@@H](CN(C)Cc2ccncc2)[C@@H](C)CN([C@@H](C)CO)C(=O)c2cc(NC(=O)Nc3ccc(F)cc3)ccc2O1 | -0.232%
14 | COc1ccc(OCc2n[nH]c(=S)n2N)cc1 | 0.243%
15 | Cc1nc(Cl)c(C#N)c2c1CCCC2 | -0.106%
16 | CO[C@@H]1CN(C)C(=O)c2ccc(NC(=O)C3CCC3)cc2OC[C@H](C)NC[C@H]1C | -0.059%
17 | OCCC1CN(Cc2ccc(Oc3ncccn3)cc2)CCN1CCc1ccccc1 (centres undefined) | 0.032%
18 | COc1ccc2c3c([nH]c2c1)[C@@H](CO)NCC31CN(S(=O)(=O)c2cccs2)C1 | 0.072%
19 | COCC(=O)N(C)C[C@H]1Oc2cc(C#C[C@@H](C)O)ccc2S(=O)(=O)N([C@@H](C)CO)C[C@@H]1C | 0.023%
20 | Cc1ccc(S(=O)(=O)N(C)C[C@@H]2Oc3ccc(NC(=O)c4ccncc4)cc3CC(=O)N([C@H](C)CO)C[C@H]2C)cc1 | -0.013%

Row | Compound | activity (Tm shift, normalised)
21 | O=C(N[C@H]1CC[C@@H](CCNS(=O)(=O)c2ccc(F)cc2)O[C@@H]1CO)c1ccccn1 | 0.123%
22 | CC(C)NC(=O)Nc1ccc2c(c1)C(=O)N(C)[C@H]1CC[C@H](CC(=O)NCc3ccc(F)cc3)O[C@H]1CO2 | 0.053%
23 | COc1ccccc1C#Cc1cnc2c(c1)C(=O)N([C@@H](C)CO)C[C@@H](C)[C@@H](CN(C)C(=O)CN(C)C)O2 | -0.154%
24 | CCOc1ccc(/C=C(/NC(=O)c2ccccc2)C(=O)NCCC(=O)O)cc1 | 43.7% (active)
25 | C[C@H]1CN([C@@H](C)CO)C(=O)Cc2cc(N(C)C)ccc2O[C@@H]1CN(C)S(=O)(=O)c1ccc(F)cc1 | -0.149%
26 | CCC(O)CNc1nc(-n2nc(C)cc2C)nc2sc3c(c12)CC(C)(C)OC3 (centres undefined) | -0.058%
27 | O=C(COc1ccc([N+](=O)[O-])cc1)Nc1cccc(C(=O)Nc2ccccc2C(=O)O)c1 | 1.4% (active)
28 | CCc1noc(C)c1C(=O)OCC(=O)c1ccc(NC(=O)CC(C)C)cc1 | -0.332%
29 | COc1ccc(S(=O)(=O)N(C)C[C@H]2OCCCC[C@H](C)Oc3ccc(NC(=O)CCC(F)(F)F)cc3C(=O)N([C@@H](C)CO)C[C@@H]2C)cc1 | 0.44%
30 | CCCN1C[C@@H](C)[C@@H](OC)CN(C)C(=O)c2cc(NC(=O)CC(F)(F)F)ccc2OC[C@H]1C | 0.002%
31 | O=C(Nc1c2c(nc3ccccc13)CCCC2)c1ccccc1Br | 44.2% (active)
32 | NS(=O)(=O)c1ccccc1NC(=O)c1c(O)c2ccccc2[nH]c1=O | 0.089%
33 | O=C(C[C@@H]1CC[C@@H]2[C@H](COC[C@@H](O)CN2Cc2ccccc2)O1)NCCc1ccccc1 | -0.247%
34 | COC(=O)[C@@H]1[C@@H](CO)[C@@H]2Cn3c(ccc(-c4ccc(OC)cc4)c3=O)[C@@H]2N1S(C)(=O)=O | -0.206%
35 | COc1ccc2c3c([nH]c2c1)[C@H](CO)N(C(=O)c1ccccc1)CC31CCN(S(=O)(=O)c2cccs2)CC1 | -0.133%
36 | Cc1cc2ccccn2c1C(=O)c1cccc(F)c1 | -0.141%
37 | O=C(CNC(=O)c1ccco1)NNC(=O)c1ccc(Br)cc1 | -0.466%
38 | Cc1ccc(S(=O)(=O)N(C)C[C@@H]2Oc3c(NC(=O)c4nc5ccccc5s4)cccc3C(=O)N([C@H](C)CO)C[C@@H]2C)cc1 | -0.725%
39 | O=C(Cc1ccccn1)NCC[C@H]1CC[C@H](NC(=O)Nc2ccc(F)cc2)[C@@H](CO)O1 | 0.059%

From PubChem BioAssay AID651658 (Broad Institute, 2012)
